# Measurements reported in ChEMBL document CHEMBL3433997, “St. Jude Leishmania screening dataset” (2016).
# Biological target: Glucose transporter (Leishmania mexicana) (UniProt O61059)
# Assay: ST_JUDE_LEISH: Cytotoxicity at 2uM final concentration against transgenic Leishmania Mexicana promastigotes LmGT2 that are glucose transport deficient and complemented with the L. Mexicana glucose transporter 2. Activity is measured by DNA content using SYBR green in vitro
# Assay type: functional
row,Compound,inhibition [%]
1,CC(C)C1C(O)=C(c2ccc3ccccc3c2)C(=O)N1CC1CCCCC1 (centres undefined),-8.52
2,O=C(Nc1cc(C(F)(F)F)cc(C(F)(F)F)c1)Nc1cc(C(F)(F)F)cc(C(F)(F)F)c1,3.86
3,CN(C)CCOc1cccc(NC(=O)Nc2ccc(-c3ccccc3)cc2)c1,1.53
4,O=C(Nc1ccc(-c2nc3ccccc3[nH]2)cc1)c1ccc(N2CCOCC2)c([N+](=O)[O-])c1,-0.91
5,CC(C)(C)c1ccc(-c2cc(C(=O)N[C@@H](CO)C(=O)O)on2)cc1.CC(C)(C)c1ccc(-c2nocc2C(=O)N[C@@H](CO)C(=O)O)cc1,6.48
6,Cc1ccccc1-c1nc2c(CN3CCC(O)(c4ccccc4)CC3)c(O)ccc2[nH]1,8.8
7,CC(Sc1nnc(-c2ccccc2Br)[nH]1)C(=O)Nc1ccc(F)cc1 (centres undefined),6.58
8,CS(=O)(=O)CCNCc1nc(-c2ccc3ncnc(Nc4ccc(OCc5cccc(F)c5)c(Cl)c4)c3c2)cs1,-1.62
9,CCOC(=O)N1CCN(CCCNc2c3ccc(Cl)cc3nc3ccc(OC)cc23)CC1,1.42
10,COCCNc1nc(N2CCC(CNC(=O)c3ccc(-c4ccc(C(=O)N(C)C)cc4C)cc3)CC2)nc2cc(OC)c(OC)cc12,1.17
11,Cc1cccc2nc(-c3cccc(-c4ccc(NC(=O)c5cnccc5C(F)(F)F)cc4)c3)[nH]c12,3.44
12,COc1ccccc1CNC(=O)c1nn(-c2ccc(Cl)cc2)c(=O)c2ccccc12,3.54
13,CCCC1CCNC(C(O)c2ccnc3ccc(OC)cc23)C1 (centres undefined),2.16
14,OC(c1cccc(OCc2ccccc2)c1)C1CN(CCc2ccccc2)CCC1(O)c1ccccc1 (centres undefined),-0.2
15,COc1cccc(Nc2c(C(N)=O)cnc3ccc(-c4ccc([S+](C)[O-])cc4)cc23)c1 (centres undefined),0.66
16,CC(C)Nc1nc(NC2CCCCC2)nc(N2CCCCCCC2)n1,11.6
17,Cc1ccc(-c2nc(N3CCN(C(=O)c4ccco4)CC3)c3ccc(Cl)cc3n2)cc1,2.34
18,Nc1ccc(-c2nc3cc(C4=N[C@H]5CCCC[C@H]5N4)ccc3o2)cc1[N+](=O)[O-],-0.09
19,Cc1cc(N[C@@H](Cc2ccccc2)C(=O)NCCc2ccccc2)nc(NCCc2cccs2)n1,1.55
20,Fc1ccc(C=NN=c2cc[nH]c3ccccc23)cc1,8.73

row,Compound,inhibition [%]
1,CCOc1cc(N)c2nc3ccc([N+](=O)[O-])cc3cc2c1,6.39
2,CCN(CC)CCN(Cc1ccc(-c2ccc(C(F)(F)F)cc2)cc1)C(=O)Cn1c(CCc2cc(F)cc(F)c2F)nc(=O)c2ccccc21,-0.7
3,N=C(N)NC(=O)Nc1cc(Br)c(Cl)c(Br)c1,-1.76
4,CN(Cc1ccc(-c2ccc(C(F)(F)F)cc2)cc1)C(=O)Cn1c(CCc2cccc(F)c2F)nc(=O)c2ccc(N3CCN(CCN4CCCCC4)CC3)nc21,3.71
5,CC(C)n1ncc2c(C(=O)N3CCCc4ccccc43)cc(-c3ccccc3)nc21,3.97
6,COc1c(C2CCN(CCCCNC(=O)c3ccc(-c4ccc(C#N)cc4)c(O)c3)CC2)ccc2c1CCCC2,0.55
7,Cc1cc(N[C@@H](CC(C)C)C(=O)Nc2ccccc2)nc(NCC2CCCCC2)n1,5.12
8,CCn1c(C(C)C)cc2c3c(N)nc(N)nc3ccc21,42
9,CCCCCN1CCCN(Cc2cccc(NC(=O)c3ccc(-c4ccccc4)cc3)c2)CC1,2.3
10,Nc1nc(N)c2c(ccc3c2cnn3S(=O)(=O)N2CCCC2)n1,-2.01
11,Cc1[nH]c(C)c(-c2ccc(-c3ccc(OC(F)(F)F)cc3)nc2)c(=O)c1Br,8.85
12,O=c1cc(NCCCNC2CCOc3c(I)cc(Cl)cc32)[nH]c2ccccc12 (centres undefined),1.03
13,CCOc1cc2ncnc(Nc3cc(Cl)c(Cl)c(Cl)c3)c2cc1OCC,1.59
14,CCOc1ccccc1CNc1nccc(NCc2ccccc2OC)n1,2.05
15,Cc1ccc(-n2c(C)nc3c(Nc4ccc(-c5ccncc5)cc4)ncnc32)c(C)c1,81
16,COc1ccccc1C1CCN(C2CCC(NC(=O)c3cc(-c4ccc(Cl)cc4)cs3)CC2)CC1 (centres undefined),0.71
17,CCCCOc1ccc(-n2c(Nc3ccccc3)nc3cc(S(N)(=O)=O)ccc32)cc1,7.09
18,O=C(Nc1nc(-c2ccccn2)cs1)c1ccc(Br)s1,0.61
19,CC(=O)c1ccc2nc[nH]c(=O)c2c1,91.6
